# Only some compounds are listed: those with a hit (about 11% of all), similar ones and a draw of the others.
# L3MBTL1 block: qHTS Assay for the Inhibitors of L3MBTL1; Lethal(3)malignant brain tumor-like protein 1 (Homo sapiens), Q9Y468; AlphaScreen L3MBTL1–H3K9me1 peptide binding; Potency, µM (series often up to 57.1 µM), for inactives: top-dose activity, negative = inhibition, hits mostly inhibitors; hit rate 0.66% among 230,000; also: % is scaled to controls: 0 for no effect and ±100 for the full control effect; nearly all actives have a fitted effect of over 60% in size
#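 Read-out is AlphaScreen signal from streptavidin donor and nickel chelate acceptor beads (10 ug/mL final each) bridging L3MBTL1 (50 nM) and biotinylated K9-monomethylated H3(1-15) peptide (75 nM), after 30 min compound exposure at room temperature.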
# JMJD2A Tudor: qHTS Assay for Inhibitors of JMJD2A-Tudor Domain; Lysine-specific demethylase 4A (Homo sapiens), O75164; AlphaScreen JMJD2A-Tudor / H3K4me3 peptide binding; Potency, µM (doses to about 114 µM), without a hit: at the highest dose activity change, negative = inhibition, usual class: inhibitors; AID 504339, 2011; hit rate 4.4% among 390,000; also: % is scaled to controls: 0 for no effect and ±100 for the full control effect; nearly all actives have a fitted effect of over 50% in size
# Target sequence (O75164 whole entry, looked up, the tested form may be a part): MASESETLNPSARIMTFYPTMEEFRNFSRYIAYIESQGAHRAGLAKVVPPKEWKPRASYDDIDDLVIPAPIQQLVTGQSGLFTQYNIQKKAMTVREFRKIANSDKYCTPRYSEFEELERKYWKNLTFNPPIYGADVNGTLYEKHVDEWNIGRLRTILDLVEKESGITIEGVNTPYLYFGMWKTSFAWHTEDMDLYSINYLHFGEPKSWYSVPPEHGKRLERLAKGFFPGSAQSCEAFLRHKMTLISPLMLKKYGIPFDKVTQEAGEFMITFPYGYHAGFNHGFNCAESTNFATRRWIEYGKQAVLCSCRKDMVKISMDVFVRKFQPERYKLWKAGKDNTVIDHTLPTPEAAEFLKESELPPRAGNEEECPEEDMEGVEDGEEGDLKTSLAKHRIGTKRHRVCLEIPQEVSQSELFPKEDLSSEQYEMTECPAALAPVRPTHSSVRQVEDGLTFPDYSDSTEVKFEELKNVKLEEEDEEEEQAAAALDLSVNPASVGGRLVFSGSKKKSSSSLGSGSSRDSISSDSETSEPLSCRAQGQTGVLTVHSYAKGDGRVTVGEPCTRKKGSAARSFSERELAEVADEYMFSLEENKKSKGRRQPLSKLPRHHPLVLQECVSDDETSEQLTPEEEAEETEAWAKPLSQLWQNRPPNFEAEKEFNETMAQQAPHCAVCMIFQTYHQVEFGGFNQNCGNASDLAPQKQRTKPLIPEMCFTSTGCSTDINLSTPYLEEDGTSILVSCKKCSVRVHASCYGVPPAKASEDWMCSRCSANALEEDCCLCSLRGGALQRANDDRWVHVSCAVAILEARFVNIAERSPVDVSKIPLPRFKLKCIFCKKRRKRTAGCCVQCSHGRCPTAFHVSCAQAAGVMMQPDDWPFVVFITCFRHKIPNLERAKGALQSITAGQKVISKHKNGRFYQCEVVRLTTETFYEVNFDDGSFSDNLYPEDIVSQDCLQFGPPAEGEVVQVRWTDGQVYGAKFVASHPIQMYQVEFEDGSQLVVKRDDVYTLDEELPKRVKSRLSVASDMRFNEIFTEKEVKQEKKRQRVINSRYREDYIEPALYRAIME
# HP1b binding inh: HTS for Inhibitors of HP1-beta Chromodomain Interactions with Methylated Histone Tails. AlphaScreen HP1-beta / biotin-H3K9me3 peptide binding. hit rate 0.56% among 390,000. Chromobox protein homolog 1 (Homo sapiens), P83916. Potency, µM (top dose mostly 114 µM), for the others: at the top dose activity change, negative = inhibition, most hits filed as inhibitors; also: nearly all actives have a fitted effect of over 70% in size
#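 Compound inhibition of the preformed complex between 50 nM HP1-beta and 50 nM biotinylated H3K9me3 peptide was read by AlphaScreen. Buffer was PBS pH 7.4 with 0.01% Tween-20. Incubations ran 30 min at room temperature, with 10 ug/mL donor/acceptor beads.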
# G9a inh: qHTS Assay for Inhibitors of Histone Lysine Methyltransferase G9a | Histone-lysine N-methyltransferase EHMT2 (Homo sapiens), Q96KQ7 | AID 504332, 2011 | hit rate 8.8% among 350,000 | G9a H3K9 monomethylation, AlphaScreen, 2 h | Potency, µM (doses to about 102 µM), for the others: at the top dose activity, negative = inhibition, hits mostly inhibitors; also: % is scaled to controls: 0 for no effect and ±100 for the full control effect; nearly all actives have a fitted effect of over 75% in size
#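 G9a (20 nM) was preincubated 15 min with compound, then reacted 2 h at room temperature with 500 nM biotin-H3K9 peptide and 20 µM SAM. Monomethyl-H3K9 detected by AlphaScreen using anti-H3K9me1 antibody.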
# BAZ2B inh: qHTS Assay for Inhibitors of BAZ2B; Bromodomain adjacent to zinc finger domain protein 2B (Homo sapiens), Q9UIF8; AlphaScreen BAZ2B-H3K14Ac peptide displacement; Potency, µM (top dose mostly 114 µM), without a hit: at the highest dose activity change, negative = inhibition, usual class: inhibitors; hit rate 4.4% among 360,000; also: % is scaled to controls: 0 for no effect and ±100 for the full control effect; nearly all actives have a fitted effect of over 60% in size
#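 Protein-peptide AlphaScreen: BAZ2B 50 nM, b-H3K14Ac 50 nM, 1x PBS pH 7.4 + 0.01% Tween-20. Preincubation 30 min RT; cpd 30 min RT (top 110 uM); beads 20 min RT, light-protected.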
# Active calls of the source: *; ? = inconclusive; . = not tested or not shown; [ ] = dose if it differs, or a comment. Calls follow the shape of the dose curve; as a rule, active = well fitted inhibition curve with a large enough effect; inconclusive = small, poorly fitted or top-dose-only effect; inactive = no such curve, though single readings can be large or run the other way. Potency is read from the fitted curve at half-maximal effect.
SMILES,L3MBTL1 block,JMJD2A Tudor,HP1b binding inh,G9a inh,BAZ2B inh
CCN(CC(=O)Nc1cccc(F)c1)CC(=O)Nc1ccccc1OC,.,0%,25%,4%,-2%
CCCn1c(CN2CCN(C(=O)c3ccco3)CC2)nc2cc(S(=O)(=O)N(C)C)ccc21,-6%,-8%,?,40µM*,20%
CN1CCC(=NNC(=O)C(=O)NC2CCCC2)CC1,.,40µM*,5%,-5%,?
CC1CCCCC1NC(=O)COC(=O)c1c2c(nc3ccccc13)/C(=C/c1ccco1)CC2 (centres undefined),?,45µM*,-35%,?,45µM*
COc1ccc(CNc2ncccn2)cc1OC,-1%[11.4 µM],-15%,32%,-1%,-27%
CS(=O)(=O)N1CCCc2cc(C(=O)Nc3cccc(C(F)(F)F)c3)ccc21,.,-24%,27%,-1%[59 µM],1%
CCCC(=O)NC(c1ccc(Cl)cc1Cl)c1ccc2cccnc2c1O (centres undefined),4%,-19%,44%,20%,-2%
CCOC(=O)C1=C(Cn2cnc3ccccc32)NC(=O)NC1c1ccc(OC)cc1 (centres undefined),.,-18%,3%,-1%,56µM*
CCOc1cc(/C=C2/SC(=S)N(CC(=O)O)C2=O)ccc1OC(=O)c1cccs1,-25%,?,-1%,?,?
CCc1cccc(C)c1NC(=O)COC(=O)CNS(=O)(=O)/C=C/c1ccccc1,-6%,-2%,27%,?,-9%
Cc1ccc(-n2nc(-c3cccnc3)cc2C(=O)N2CCOCC2)c(C)c1,.,-24%,1%,45µM*,-33%
Cc1cccc(NC(=O)CN2C(=O)CCSc3ccc(S(=O)(=O)N4CCOCC4)cc32)c1C,.,50µM*,-17%,-5%[59 µM],-34%
CC(NC(=O)C(=O)NCCC1=CCCCC1)c1ccccc1 (centres undefined),10%,-18%,11%,24%[59 µM],7%
CCN(CC)S(=O)(=O)c1ccc2c(c1)NC(=O)C1CCCN21 (centres undefined),.,5%,29%,-7%,3%
COc1ccc(-c2cc(=O)[nH][nH]2)cc1OC,.,-13%,28%,?,-26%
COc1ccc(CCNc2ncnc3c2nnn3C)cc1OC,.,6%,37%,-3%[59 µM],6%
CC(C)(C)Cc1nnc(NS(=O)(=O)c2ccccc2)s1,5%,-13%,-1%,79µM*,-19%
CCO/C=C1\C(=O)N(c2ccccc2)C(=O)c2ccccc21,-6%,-28%,25%,25µM*,?
NC1=NC(c2cccc(Cl)c2)n2c(nc3ccccc32)N1 (centres undefined),.,-20%,19%,-10%[59 µM],-36%
Cc1c(OCC(=O)NCc2ccccn2)ccc2c3c(c(=O)oc12)CCCC3,.,50µM*,14%[57 µM],?,-13%
Cc1ccnc(N=O)c1,4%,20µM*,?,.,.
O=C(CSc1cn(CCNC(=O)c2cccc(C(F)(F)F)c2)c2ccccc12)Nc1ccc2c(c1)OCCO2,.,-24%,27%,?,-30%
O=C(O)Cc1c[nH]c2cccc(O)c12,5.6µM*,22µM*,35µM*,-33%[12.7 µM],35µM*
Cc1nc2sc(C(c3ccco3)N3CCC(C)CC3)c(O)n2n1 (centres undefined),21%,-11%,35%,?,-2%
CCc1cccc(OCCCCNCCOC)c1,-5%,7.1µM*,?,7.9µM*,.
SMILES,L3MBTL1 block,JMJD2A Tudor,HP1b binding inh,G9a inh,BAZ2B inh
Cc1cc2oc(=O)cc(CN3CCCCC3C)c2cc1C (centres undefined),.,-13%,-8%,50µM*,1%
Cc1ccc(C2N(c3ccc(F)cc3)C(=O)C3CCCN32)cc1 (centres undefined),-12%,-4%,50%,?,-3%
N#Cc1cn(CCOc2ccccc2F)c2ccccc12,38%,34%[57.1 µM],118%,90%[59 µM],52%
CC(=O)/C=C1\C(=O)N(C)c2ccccc21,.,.,.,8.9µM*,.
CCOc1ccc(NC(C)c2cc(Cl)ccc2O)cc1 (centres undefined),?,?,?,40µM*,35µM*
Cc1noc(C)c1C(=O)N1CCC2(CCN(Cc3ccccc3)CC2)CC1,.,.,.,-3%[12.7 µM],.
CCOc1cc(/C=C2\C(=O)ON=C2C)ccc1OCc1ccccc1,2%,-18%,6%,13µM*,-25%
CCC(=O)N[C@@H]1CC(C(C)(C)NC(=O)CC)CC=C1C (some centres undefined),-2%,50µM*,-12%,-41%,-2%
Cn1cccc1Cc1nnc(SCC(=O)NCc2ccccc2)n1-c1ccc(F)cc1,.,-34%,17%,50µM*,?
CSc1n[nH]c(NC(C)=O)n1,9%,11µM*,-10%,21%[59 µM],?
COc1cc(-c2nc(-c3cccc(Cl)c3)c(-c3ccccc3)[nH]2)cc(OC)c1OC,.,-8%,50%,3%[59 µM],-5%
Cc1ccc(-c2cc(-c3ccccc3)c(C#N)c(N)n2)o1,17%,?,?,2.8µM*,?
CN1CCN(Cc2nc3ccccc3c(=O)n2Cc2nc(-c3ccc4ccccc4c3)cs2)CC1,-10%,?,?,?,?
COc1cc(C(=O)N2C(=O)CCC2=O)cc(OC)c1OC,-1%,-13%,64%,35µM*,?
Cc1ccc2nc(SCc3nc(-c4ccc(Cl)cc4)no3)[nH]c2c1,.,-7%,75%,27%[59 µM],-4%
Cc1ccc(NC(=O)N2CCc3cc(S(=O)(=O)N4CCC(C)CC4)ccc32)cc1,.,0%,16%,-15%[59 µM],1%
CC1CCN(CCCNC(=O)c2cc(Sc3ccc(F)cc3)nc3ccccc23)CC1,.,-29%,-7%,1%[59 µM],-4%
Cc1ccc(/C(O)=C2\C(=O)C(=O)N(CC(C)O)C2c2ccccn2)cc1 (centres undefined),6%,35µM*,10%,.,19%
O=C(/C=C/c1ccc(-c2ccccc2)o1)c1ccccc1,-21%,-4%,?,?,35µM*
